Compound activity (PubChem BioAssay)
An excerpt weighted towards active compounds, which were near 3.2% of everything screened.
DAGLB inh: blocks human DAGLB lipase activity | Q8NCG7 | HEK293T DAGLB membrane lysate, EnzChek fluorogenic substrate | inhibition, % at 5.17 µM | 340,000 compounds, 0.059% hits | AID 504411; in the data active = inhibition above about 34%
Target sequence (Q8NCG7 whole entry, looked up): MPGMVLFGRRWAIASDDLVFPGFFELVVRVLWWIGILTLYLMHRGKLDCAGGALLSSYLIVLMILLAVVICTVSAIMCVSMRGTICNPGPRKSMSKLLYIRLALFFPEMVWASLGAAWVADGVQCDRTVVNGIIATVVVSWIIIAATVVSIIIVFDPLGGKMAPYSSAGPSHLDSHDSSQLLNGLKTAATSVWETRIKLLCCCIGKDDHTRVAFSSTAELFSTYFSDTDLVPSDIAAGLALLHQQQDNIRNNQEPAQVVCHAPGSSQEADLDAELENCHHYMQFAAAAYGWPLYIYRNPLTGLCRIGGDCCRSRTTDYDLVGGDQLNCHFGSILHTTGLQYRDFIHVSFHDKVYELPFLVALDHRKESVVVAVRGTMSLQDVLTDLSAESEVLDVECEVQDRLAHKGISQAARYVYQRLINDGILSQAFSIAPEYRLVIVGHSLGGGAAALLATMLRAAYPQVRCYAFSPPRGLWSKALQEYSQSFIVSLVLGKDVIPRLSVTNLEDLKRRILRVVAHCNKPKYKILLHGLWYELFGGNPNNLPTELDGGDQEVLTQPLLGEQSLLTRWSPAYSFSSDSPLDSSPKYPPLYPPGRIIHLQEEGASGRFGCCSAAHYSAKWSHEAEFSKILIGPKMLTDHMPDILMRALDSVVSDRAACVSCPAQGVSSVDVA
Pemphigus Ab inh: blocks pemphigus antibody binding to human desmoglein-3 | P32926 | DSG3-coupled beads, scFv-anti-DSG3-GFP binding, flow cytometry; hits give low values | 310,000 compounds, 0.48% hits | binding (percent of control), % at 10 µM;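 active = binding more than 3 SD below its plate's average and above zero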;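 also: hits lower antibody fragment binding to DSG3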
MsrA inhibitor: inhibitors of bovine MsrA. purified bovine MsrA, absorbance read-out. AID 651718. inhibition, % at 15.5 µM. 360,000 compounds, 0.75% hits; in the data active = inhibition above about 4.5%
NadD block: blocks S. aureus nicotinate mononucleotide adenylyltransferase | purified NadD enzyme, colorimetric absorbance read-out | 360,000 compounds, 0.78% hits | inhibition, % at 20 µM; in the data active = inhibition above about 26%
rCAG RNA binder: binds r(CAG) RNA repeats | r(CAG) RNA repeat, TO-PRO-1 dye displacement fluorescence | AID 651821 | inhibition, % at 3 µM | 370,000 compounds, 1.3% hits;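 active = inhibition above the plate cutoff, the mean of all test compounds on that plate plus 3 SD, cut at about 35% in these data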;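 also: higher means more dye released from RNA so lower well fluorescence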
MsrA act: activates bovine MsrA enzyme. purified bovine MsrA, absorbance read-out. activation, % at 10.6 µM. 360,000 compounds, 0.3% hits. AID 602163; in the data active = activation above about 7.5%
Hits are given with their value.

What do the screens show for `COc1ccc(CCN2C(=O)CSCC2(C)C(=O)Nc2ccc3c(c2)OCCO3)cc1OC` (stereo not drawn)?
MsrA inhibitor: inactive; rCAG RNA binder: inactive

What do the screens show for `Cc1ccc(S(=O)(=O)N/N=C\c2cn(-c3ccccc3)nc2-c2ccccc2)cc1`?
DAGLB inh: inactive; Pemphigus Ab inh: inactive; MsrA inhibitor: inactive; NadD block: inactive; rCAG RNA binder: inactive; MsrA act: inactive

Results for C[C@@H]1ON(C)[C@H]2C[C@H]3c4cc(Nc5ccccc5)ccc4CCN3C[C@@H]12 ?
MsrA inhibitor: inactive; rCAG RNA binder: inactive

How did CC[C@@H](NCCCn1cnc2c(SC)ncnc21)c1ccccc1 do in these assays?
DAGLB inh: inactive; MsrA inhibitor: inactive; NadD block: inactive; rCAG RNA binder: inactive; MsrA act: inactive

What do the screens show for `CCc1noc(C)c1C(=O)N(C)CC(=O)Nc1ccccc1C(F)(F)F`?
DAGLB inh: inactive; Pemphigus Ab inh: 7.5; MsrA inhibitor: inactive; NadD block: inactive; rCAG RNA binder: inactive; MsrA act: inactive

Results for COc1ccc(NC(=O)c2cccc([N+](=O)[O-])c2)cc1 ?
DAGLB inh: inactive; Pemphigus Ab inh: inactive; MsrA inhibitor: inactive; NadD block: inactive; rCAG RNA binder: inactive; MsrA act: inactive

What do the screens show for `Cc1ccc(S(=O)(=O)c2c(N)n(/N=C/c3ccco3)c3nc4ccccc4nc23)cc1C`?
DAGLB inh: inactive; Pemphigus Ab inh: inactive; MsrA inhibitor: inactive; NadD block: 53.8; rCAG RNA binder: inactive; MsrA act: inactive

How did CCN(CC)c1ccc(N=C2C=CC(=O)C=C2NC(C)=O)cc1 do in these assays?
MsrA inhibitor: inactive; NadD block: inactive; rCAG RNA binder: inactive; MsrA act: inactive

Results for COc1ccccc1NC(=O)C1=C(C)NC(SCC(=O)c2ccccc2)=C(C#N)C1c1ccco1 (stereo not drawn) ?
DAGLB inh: inactive; Pemphigus Ab inh: inactive; NadD block: 36; MsrA act: inactive

Results for CC(=O)NC(=S)Nc1ccc(-c2nc3ccc(C)cc3s2)cc1 ?
DAGLB inh: inactive; Pemphigus Ab inh: inactive; MsrA inhibitor: inactive; NadD block: inactive; rCAG RNA binder: inactive; MsrA act: inactive

How did COc1ccc(CC(=O)Nc2ccc(/C(C)=N/NC(=O)c3cccc([N+](=O)[O-])c3)cc2)cc1 do in these assays?
DAGLB inh: inactive; Pemphigus Ab inh: 77.5; MsrA inhibitor: inactive; NadD block: inactive; rCAG RNA binder: inactive; MsrA act: inactive

How did Cc1ccc(-c2cc(C(=O)N/N=C/C=C/c3ccccc3)n[nH]2)s1 do in these assays?
DAGLB inh: inactive; Pemphigus Ab inh: inactive; MsrA inhibitor: 4.6; NadD block: inactive; rCAG RNA binder: inactive; MsrA act: inactive

What do the screens show for `CCOC(=O)c1cc(CC)sc1NC(=O)c1ccc(N2C(=O)CCC2=O)cc1`?
DAGLB inh: inactive; Pemphigus Ab inh: 79; MsrA inhibitor: inactive; NadD block: inactive; rCAG RNA binder: inactive; MsrA act: inactive

What do the screens show for `C[C@H](CO)N1C[C@H](C)[C@H](CN(C)S(=O)(=O)c2cccs2)OCc2cnnn2CCCC1=O`?
DAGLB inh: inactive; Pemphigus Ab inh: inactive; MsrA inhibitor: inactive; NadD block: inactive; rCAG RNA binder: inactive; MsrA act: inactive

How did COC(=O)[C@]12C[C@H](CC(=O)N3CCCC3)C(=O)N(Cc3ccc(Cl)cc3Cl)C1=C[C@H](C(C)(C)C)O[C@@H]2C do in these assays?
rCAG RNA binder: inactive

What do the screens show for `CCCCCCCC(=O)N1c2ccccc2NC(=O)C1CC(=O)Nc1ccc(C(=O)O)cc1` (stereo not drawn)?
DAGLB inh: inactive; Pemphigus Ab inh: inactive; MsrA inhibitor: inactive; NadD block: inactive; rCAG RNA binder: inactive; MsrA act: inactive

What do the screens show for `Oc1ccc(N=Nc2ccc3c(c2)OCCO3)c2ncccc12`?
DAGLB inh: inactive; Pemphigus Ab inh: inactive; MsrA inhibitor: inactive; NadD block: 27; rCAG RNA binder: inactive; MsrA act: inactive

How did C=C1c2cccc(OC)c2O[C@H](C(=O)OCC)[C@@H]1CC(CC)CCCC (stereo partly drawn) do in these assays?
DAGLB inh: inactive; Pemphigus Ab inh: inactive; MsrA inhibitor: inactive; NadD block: inactive; rCAG RNA binder: inactive; MsrA act: inactive

How did O=C(Nc1ccc(Cl)c(Cl)c1)c1ccc(Cn2c(=O)[nH]c3ccsc3c2=O)cc1 do in these assays?
DAGLB inh: inactive; Pemphigus Ab inh: 66.3; MsrA inhibitor: inactive; NadD block: inactive; rCAG RNA binder: inactive; MsrA act: inactive

How did Nc1c(S(=O)(=O)c2cccs2)c2nc3ccccc3nc2n1/N=C/c1cccc(O)c1 do in these assays?
DAGLB inh: inactive; MsrA inhibitor: inactive; NadD block: 45.3; rCAG RNA binder: inactive; MsrA act: inactive
